Measurements: PubChem BioAssay AID686978 (National Center for Advancing Translational Sciences (NCATS), 2013)
Screen size: about 420,000 compounds; about 64,000 (15%) were called active. About 27% were inconclusive and are not listed. These entries were drawn from the full list. A number with no mark means an inactive call. Calls come from the whole dose curve; as a rule, active = well fitted inhibition curve with a large enough effect; inconclusive = small, poorly fitted or top-dose-only effect; inactive = flat fitted curve, though single readings scatter.

Assay: qHTS for Inhibitors of human tyrosyl-DNA phosphodiesterase 1 (TDP1): qHTS in cells in absence of CPT; note: nearly all actives have a fitted effect of over 55% in size
Conditions: DT40 Tdp1-/- hTDP1 cells, no CPT, ATP luminescence, 48 h; activity change, negative = growth inhibition: at 46.2 µM (top of the series)
How it was run: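 Stably hTDP1-transfected Tdp1-null chicken DT40 cells were treated with library compounds minus camptothecin and grown for at least 48 hr at 37 °C, after which cellular ATP was quantified by luminescence.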
% is set by controls: 0 for no effect and ±100 for the full control effect; potency is the fitted concentration of half-maximal effect.

Row | SMILES | Potency | activity change, negative = growth inhibition
1 | Cc1cccc2cc(CN(Cc3ccc4c(c3)OCO4)Cc3nnnn3C3CCCC3)c(=O)[nH]c12 | 16.4 µM (active) | 
2 | COc1cccc(C(=O)NCC(=O)OCc2cc(=O)n3ccsc3n2)c1 |  | -1.07%
3 | O=S(=O)(NC1CC1)c1ccc(F)c(F)c1 |  | -10.3%
4 | c1nc(COc2nsnc2N2CCOCC2)cs1 |  | -13.8%
5 | Cc1cc(C(=O)OCC(=O)Nc2ccccc2Cl)c(C)o1 |  | -1.32%
6 | O=C1N/C(=N\N=C\c2ccco2)SC1Cc1ccc(F)cc1 (centres undefined) |  | -17.3%
7 | Cn1c(=O)[nH]c(=O)c2c1[nH]c(=S)n2Cc1ccccc1 |  | 26.7%
8 | Cc1ccc(CN(C(=O)c2ccccc2[N+](=O)[O-])c2ccccn2)cc1 | 11.6 µM (active) | 
9 | Cc1ccc(C)c(SCc2nc3sc(C(=O)O)c(C)c3c(=O)[nH]2)c1 |  | 2.61%
10 | CCc1c(C)[nH]c(=S)c(C#N)c1C |  | -9.03%
11 | CC(=O)N1N=C(c2ccncc2)OC1(Cc1ccccc1)Cc1ccccc1 | 8.2 µM (active) | 
12 | CCN(CC)S(=O)(=O)c1ccc(N(C)Cc2cccc(OC)c2OC)nc1 | 18.4 µM (active) | 
13 | O=C(O)CCC(=O)NCc1ccc(C(=O)O)cc1 | inactive | 
14 | CCOC(=O)CSc1nnc(-c2ccncc2)o1 |  | -15.1%
15 | CCCOC(=O)C1=C(C)NC2=C(C(=O)C(C(=O)OC)C(C)C2)C1c1ccc(N(C)C)cc1 (centres undefined) |  | -16.4%
16 | [O-][n+]1c2c(nn1-c1ccc(Cl)c(Cl)c1)-c1nonc1CC2 |  | -14.7%
17 | COc1ccc(-c2csc3nc(-c4ccccc4F)oc(=O)c23)cc1OC | 16.4 µM (active) | 
18 | CC1CCN(S(=O)(=O)c2ccc3c(c2)n(C)c(=O)n3C)CC1 |  | 9.76%
19 | CCC(C)CCN1CCN=C1N(C)C (centres undefined) |  | -17.4%
20 | CCOc1ccc(CN2CCN(Cc3ccon3)CC2CCO)cc1 (centres undefined) |  | -4.58%
21 | O=c1cc(CO)oc(CN2CCC(Cc3ccccc3)CC2)c1O |  | -7.09%
22 | CCC(=O)Nc1cc(C(F)(F)F)ccc1N1CCCC1 |  | -2.98%
23 | CC(C)Oc1ccc(NC(=O)c2cc3ccccc3o2)cc1 |  | -62.1%
24 | CC(CCc1ccccc1)NC(=O)COC(=O)c1ccc(F)cc1 (centres undefined) |  | -0.972%
25 | O=C(NCCc1ccccc1)c1ccc2c(c1)N(Cc1ccc(F)cc1)C(=O)c1ccccc1S2(=O)=O | 13 µM (active) | 

Row | SMILES | Potency | activity change, negative = growth inhibition
26 | COCCNC(=O)C(c1ccc(C)o1)N(Cc1ccccc1)C(=O)Cn1nnc2ccccc21 (centres undefined) |  | -18.4%
27 | CCC(=O)c1ccc(OCC(=O)Nc2ccc(N3CCCCC3)cc2)cc1 | 20.6 µM (active) | 
28 | Cc1nc2ccc(S(=O)(=O)NC(C(=O)NCc3ccccc3Cl)C(C)C)cc2s1 (centres undefined) |  | -0.153%
29 | COc1ccc(-c2ocnc2C(=O)Nc2ccc3c(c2)CCC3)cc1 |  | -22.7%
30 | COc1ccc(C(=O)Nc2c(N)nc(SCC(=O)Nc3ccc(C(C)=O)cc3)[nH]c2=O)cc1 |  | 5.39%
31 | COc1ccccc1Nc1nc(N)nc(CSC(=S)N2CCOCC2)n1 |  | -14.6%
32 | COc1ccccc1C(=O)NCCC(=O)NN1C(=O)NC2(CCCCC2)C1=O |  | -12%
33 | Cc1cc(NC(=O)c2cccc(N3C(=O)CCC3=O)c2)no1 |  | -17.9%
34 | CCOc1c(OC)cc(C2C(C#N)=C(N)Oc3n[nH]c(-c4ccncc4)c32)cc1OC (centres undefined) |  | -6.03%
35 | Fc1cccc(Cc2c(-c3cccc(Cl)c3)nc3ccc(Br)cn23)c1 | 14.6 µM (active) | 
36 | CCOc1ccc2[nH]c(=O)c(C(c3nnnn3CCOC)N3CCOCC3)cc2c1 (centres undefined) |  | 5.67%
37 | CC1CCN(Cc2nc(-c3ccc(Cl)cc3)no2)CC1 |  | -13.3%
38 | CC(=O)Nc1ccc(OC(=O)COc2ccc(Br)cc2)cc1 |  | 22.7%
39 | CCCOc1ccc(NC(=O)CC2C(=O)N(c3ccccc3)C(=O)N2Cc2ccco2)cc1 (centres undefined) | 20.6 µM (active) | 
40 | CCCc1nc2ccccc2c(C(=O)OCc2nnc(-c3cc(OC)c(OC)c(OC)c3)o2)c1CC | 23.1 µM (active) | 
41 | Cc1ccc(C)c(NC2=NCC(=O)N2c2ccc3c(c2)OCCO3)c1 |  | -0.0277%
42 | CC(C)(C)C(=O)NCCCNc1ccc([N+](=O)[O-])cc1 |  | -0.828%
43 | Cc1oc2c(C)c3oc(=O)c(CC(=O)N[C@@H](CC(C)C)C(=O)N[C@@H](Cc4ccccc4)C(=O)O)c(C)c3cc2c1C |  | 4.05%
44 | CCOc1ccc(NC(=O)N(CC(C)C)CC(C)C)cc1 |  | -17.9%
45 | COC(=O)c1ccc(NC(=O)CSc2nc(N)c(NC(=O)c3ccc(Br)o3)c(=O)[nH]2)cc1 |  | 3.08%
46 | CCc1ccc(N2CC(C(=O)Nc3ccc(S(=O)(=O)Nc4nccs4)cc3)CC2=O)cc1 (centres undefined) |  | -3.73%
47 | CCC1(C)COC(c2ccc(OC)c(OC)c2)OC1 (centres undefined) |  | -16.8%
48 | CC(NS(=O)(=O)c1ccc(Cl)cc1)C(=O)Nc1ccc2c(c1)OCCO2 (centres undefined) |  | -7.09%
49 | COc1ccc(NC(=O)c2cc3cc(C)ccc3n2C)cc1 |  | -27.1%
